ELG1 repair inh – ELG1-dependent DNA repair inhibition; 2.3% of 330,000 active; HEK293T ELG1-luciferase reporter, luminescence, 16 h; DNA damage induced by 5-fluorouridine; Potency, µM (doses to about 46.1 µM), without a hit: at the highest dose activity change, negative = inhibition, most hits filed as inhibitors; AID 504467; also: potency is read from the fitted curve at half-maximal effect; nearly all actives have a fitted effect of over 55% in size
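Quantitative HTS, concentration-response format. 2,000 cells/well co-treated with 5-fluorouridine and compound, 16 hr in 5% CO2 at 37 °C; ONE-Glo luminescence read after 30 min.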
HT1080-NT tox – kills 2HG-producing HT-1080-NT fibrosarcoma cells; HT-1080-NT fibrosarcoma viability, CellTiter-Glo ATP luminescence, 48 h; Potency, µM (doses to about 46.1 µM), for the others: at the top dose activity, negative = less viability, most hits filed as cytotoxic; 1.6% of 360,000 active;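 also: NT is the 2HG producing partner of a matched IDH1 knockdown line; potency is read from the fitted curve at half-maximal effect; 0% = DMSO-treated cells and -100% = media-only wells without cells; nearly all actives have a fitted effect of over 55% in size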
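Luminescent CellTiter-Glo readout after 48 hours of compound exposure at 37 degrees C defined viability of HT-1080-NT cells. Activity was normalized to DMSO wells and cell-free media wells; concentration-response curves were fitted and assigned curve classes.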
HT1080 IDH1KD tx – HT-1080 IDH1 knockdown cell toxicity (counter line); 2% of 360,000 active; Potency, µM (highest dose often 46.1 µM), without a hit: at the highest dose activity, negative = toxicity, hits mostly cytotoxic; HT-1080 IDH1 knockdown viability, ATP luminescence, 48 h; AID 686971;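 also: potency is read from the fitted curve at half-maximal effect; 0% = DMSO wells and -100% = cell-free medium wells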
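CellTiter-Glo luminescence after 48 h compound exposure at 37 degrees C of IDH1-knockdown HT-1080 cells in 5% FBS RPMI. %Activity scaled between DMSO wells and cell-free media wells, with curves fitted and assigned curve classes.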
DT40 TDP1 no CPT – qHTS for Inhibitors of human tyrosyl-DNA phosphodiesterase 1 (TDP1): qHTS in cells in absence of CPT; DT40 Tdp1-/- hTDP1 cells, no CPT, ATP luminescence, 48 h; Potency, µM (titrated, usually from 46.2 µM), without a hit: at the top dose activity change, negative = growth inhibition, hits mostly inhibitors; 15% of 420,000 active; also: potency is read from the fitted curve at half-maximal effect; nearly all actives have a fitted effect of over 55% in size
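Readout: luminescence from CellTiter-Glo after 30 min in the dark at RT. Cells: DT40 Tdp1-/- with stable hTDP1, 400/well. Exposure: compounds alone, ≥48 hr, 37 °C.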
IL1B secr inh – inhibitors of inflammasome signaling (IL-1 beta secretion). AID 743279. 4.7% of 360,000 active. THP-1 LPS/ATP IL-1B secretion, AlphaLISA, 16 h; stronger effect = lower value. activity change, % at 57.5 µM; in the data active = activity change below about -50%; inconclusive = mostly about -30% to -49%
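Secreted IL-1B measured by AlphaLISA bead assay after 16 h compound exposure of THP-1 cells; compounds (final up to 57.5 uM) added 1 h before LPS (250 ng/mL) and ATP (1.25 mM) stimulation; lower signal means less secretion.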
TDP1 cell CPT – growth inhibition of DT40 Tdp1-/-;hTDP1 cells with camptothecin (screen for TDP1 inhibitors). chicken DT40 Tdp1-/-;hTDP1 cells + 20 nM CPT, ATP luminescence, 48 h. Potency, µM (top dose mostly 46.2 µM), inactives show at the top dose activity change, negative = growth inhibition, hits mostly inhibitors. 12% of 420,000 active. AID 686979; also: potency is read from the fitted curve at half-maximal effect; nearly all actives have a fitted effect of over 55% in size
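Cell growth measured by CellTiter-Glo luminescence after a minimum 48 h, 37 C compound exposure with 20 nM CPT in Tdp1-knockout DT40 cells stably expressing hTDP1, seeded 400/well; qHTS titration format.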
Numbers without * were called inactive; ? = inconclusive; / = no result shown. The list is not random: actives were taken first. Their share in the collection is about 19%. Unless noted, calls follow the shape of the dose curve; as a rule, active = well fitted curve in the direction sought with a large enough effect; inconclusive = small, poorly fitted or top-dose-only effect, or another doubt; inactive = no such curve, though single readings can be large; an effect the other way counts as inactive or inconclusive. Unless noted, % is scaled to controls: 0 for no effect and ±100 for the full control effect.

SMILES	ELG1 repair inh	HT1080-NT tox	HT1080 IDH1KD tx	DT40 TDP1 no CPT	IL1B secr inh	TDP1 cell CPT
COc1cccc(CN2C(=O)C3(C(C#N)=C(N)OC4=C3C(=O)CCC4)c3ccccc32)c1 (stereo not drawn)	1.0%	?	?	0.92µM*	2.7	0.651µM*
COc1cc2ccc(C(C)=NNC(N)=S)cc2cc1OC	/	-4.6%	-1.4%	14.6µM*	-24.9	?
Cc1ccc(-c2c(C(=O)NNC(=S)NCC3CCCO3)csc2C)cc1 (stereo not drawn)	-11.7%	-0.6%	2.5%	0.461µM*	-8.1	?
CC(C)(C)c1ccc(NC(=O)COc2ccc(-n3ccnc3)cc2)cc1	?	-23.4%	?	16.4µM*	-22.3	14.6µM*
S=C(NCCc1ccccc1)Nc1ccc(Br)cc1	?	6.7%	-4.1%	23.1µM*	-69.6*	?
Cc1ccc(CCNC(=O)C2CCN(Cc3nc(-c4ccccc4C)oc3C)CC2)cc1	/	/	/	18.4µM*	/	13µM*
O=C(NCc1nc2ccccc2[nH]1)C1=C[C@H](C2CCCCC2)C[C@H](OCCCCO)O1	/	5.4%	0.4%	16.4µM*	6.0	23.1µM*
COc1ccc(C(=O)/C=C/c2ccc(O)cc2)c(O)c1CC=C(C)C	-5.8%	?	23.1µM*	?	-72.2*	13µM*
COc1cccc(NC(=O)C2(C)CCN2Cc2cccc(OC)c2F)c1 (stereo not drawn)	/	-18.3%	?	20.6µM*	-17.2	?
Cc1c(Cl)cccc1NS(=O)(=O)c1ccc(NS(=O)(=O)c2ccc3c(c2)OCCO3)cc1	/	/	/	-22.3%	/	5.8%
COc1ccc(CCNC(=O)C/C(C)=N/NC(=O)COc2ccc(C)cc2Br)cc1OC	12.8%	-8.8%	-2.3%	-16.4%	-1.9	7.5%
CC(C)(C)Cc1c(-c2cccc(Br)c2)nc2ccc(Cl)cn12	/	10.2%	2.9%	?	-0.3	?
Cc1ccc(C)c(NC(=O)CSc2nc(=O)n(CCN3CCOCC3)c3c2CCCC3)c1	-1.5%	12.6%	1.0%	-25.1%	-2.8	-11.6%
CCOC(=O)CC(=O)CSc1nc2c(cc1C#N)CCC2	17.3%	?	-27.1%	20.6µM*	0.6	8.2µM*
Cc1cc2n(n1)CCC(=O)N2Cc1ccc(C(=O)Nc2cc(Cl)ccc2C)cc1	/	/	/	20.6µM*	/	?
N#Cc1cccc(-c2csc(C(O)c3ccco3)n2)c1 (stereo not drawn)	/	-4.8%	2.8%	-3.4%	-13.0	-26.1%
CC1CN(S(=O)(=O)c2ccc(C(=O)N(C)C3CCCCC3)cc2)CC(C)O1 (stereo not drawn)	-9.0%	8.3%	17.4%	?	20.6	-23.7%
CCCCCNc1nc(N2CCCC2)c2c(c1C#N)CCN(C)C2	-7.2%	29.1µM*	?	23.1µM*	-50.9*	23.1µM*
Cc1ccc(-n2nc(C(C)(C)C)cc2NC(=O)Nc2ccc(OCCN3CCOCC3)c3ccccc23)cc1	/	/	/	?	/	-111.8%
O=C(Nc1nc2ccc(S(=O)(=O)N3CCCC3)cc2s1)c1ccccn1	20.6µM*	4.0%	-1.3%	2.91µM*	-8.7	6.51µM*
CCCCNC(=O)CCC(=O)Nc1ccc2nc(N3CCC(C)CC3)cc(C)c2c1	?	-27.2%	-14.0%	?	-6.1	?
CCC1CN(C(=O)N2CCC(C(=O)Nc3cc(C)ccc3C)CC2)c2ccccc2O1 (stereo not drawn)	/	/	/	13µM*	/	13µM*
Cc1ccc(NS(=O)(=O)c2cc(C(=O)OCC(=O)NCC3CCCO3)ccc2C)cc1 (stereo not drawn)	1.2%	-3.5%	6.5%	-4.7%	29.2	20.9%
COc1cccc(C(=O)NCC(C)(C)SCc2ccc(F)cc2)c1	-1.4%	-1.4%	8.8%	?	23.7	?
CNC(=S)N1CCc2cc(OC)c(OC)cc2C1COc1ccc(F)cc1 (stereo not drawn)	?	-26.6%	?	-0.3%	?	1.3%
SMILES	ELG1 repair inh	HT1080-NT tox	HT1080 IDH1KD tx	DT40 TDP1 no CPT	IL1B secr inh	TDP1 cell CPT
Cc1ccc(NC(=O)CCC(=O)N2Cc3ccccc3Oc3ncccc32)cc1F	/	/	/	?	/	-11.7%
CCN1CCN(C(c2cccc(F)c2)c2c(O)cc(C)n(CCOC)c2=O)CC1 (stereo not drawn)	/	/	/	-0.9%	/	-3.4%
O=C(CC1SC(=O)N(c2ccccc2)C1=O)Nc1ccc(Br)cc1 (stereo not drawn)	0.2%	11.7%	7.0%	5.8µM*	4.2	2.59µM*
CCOC(=O)CCCCCNC(=O)c1ccc(F)cc1F	/	21.8%	13.4%	0.1%	11.7	3.4%
CCOC(=O)N1CCN(Cc2nc3cc(NC(=O)C(C)C)ccc3n2CC)CC1	?	-0.7%	-3.8%	?	9.3	4.5%
CCCCOc1ccc(C(=O)NCC(=O)NC2CCN(Cc3ccccc3)CC2)cc1	0.3%	-12.4%	-4.4%	?	-3.0	23.1µM*
Cc1ccc(C2CC(=O)Nc3cc4c(cc32)OCCO4)cc1Br (stereo not drawn)	/	/	/	16.4µM*	/	18.4µM*
COc1cccc(NC(=O)c2cccc(N3C(=O)C4C5C=CC(C5)C4C3=O)c2)c1 (stereo not drawn)	?	-7.9%	-3.8%	?	-14.1	?
CCOC(=O)c1c(NC(NC(=O)C(C)C)C(Cl)(Cl)Cl)sc2c1CCC2 (stereo not drawn)	-12.5%	-9.9%	-17.8%	16.4µM*	0.9	14.6µM*
CC(C)Oc1ccc(CCN=C(N)N=C(N)N)cc1Cl	?	-19.3%	23.1µM*	11.6µM*	-18.2	10.3µM*
COCCNC(=O)c1cccc(OC2CCN(C(C)COc3ccccc3)CC2)c1 (stereo not drawn)	13.4%	-11.4%	-3.5%	1.0%	0.0	?
CCS(=O)(=O)N1CCC(C(=O)NCCC2=CCCCC2)CC1	5.5%	14.1%	3.1%	5.0%	-7.3	-9.4%
O=C(Cn1ccc(NC(=O)OCc2ccccc2)nc1=O)NCc1ccc2c(c1)OCO2	25.4%	0.0%	-1.4%	-13.6%	-6.7	-16.1%
Brc1ccc(-c2csc(N3CCc4ccccc4C3)n2)cc1	11.1%	-4.0%	-0.2%	-28.6%	58.5	-17.7%

Screening results from PubChem.
